# According to PubChem BioAssay:
# Where “and” joins values, the source holds several entries; their conditions need not be identical. Identical values can stand only once. Results filed as inconclusive are left out. For part of these data: Results with a measured potency or affinity are listed apart. Calls of active or inactive are those of the source.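 Rule for the calls, unless noted: active = compounds whose cell count with miR-34 switched on is under 0.7 times the count with it off; inactive = the rest.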
# Columns and labels:
# [1] = polyglutamine-triggered caspase-3 activation inhibitors, cell-based (AID 1583); details: polyglutamine-induced caspase-3 activation, cell assay; stronger effect = higher value;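 tested at 10 µM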
# [2] = suppressors of polyQ aggregation in yeast, 75Q-TubU reporter (AID 1593); details: Yeast 75Q polyglutamine aggregation reporter
# [3] = rescue of polyQ-huntingtin neuronal dysfunction in worms, whole organism, C. elegans mechanosensory neurons, N-terminal huntingtin (AID 1599); details: touch response, stronger effect = higher value
# [4] = inhibitors of mitochondrial cytochrome c release, biochemical, purified mitochondria (AID 1603); details: stronger effect = lower value;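 note: mouse liver mitochondria challenged with calcium chloride; signal normalized to the plate average as 100%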
# [5] = inhibitors of polyQ protein aggregation (AID 1604); details: polyglutamine-induced protein aggregation inhibition assay; stronger effect = higher value; tested at 2.5 µM
# [6] = enhancers of glutamate uptake in motor neurons, MN-1 cell line (AID 1612); details: MN-1 motor neuron cells, stronger effect = higher value;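 note: tested at 1 µM final; 0% = mean of DMSO vehicle wells on each plate; positive means more glutamate uptake than control and negative means less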
# [7] = reducers of polyQ inclusions in PC12 cells, cell-based, NGF-treated PC12, GFPQ80 (AID 1614); details: PC12 NGF-treated GFP-polyQ80 inclusion reduction;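 note: lower means fewer inclusions and 0 means no inclusions at all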
# [8] = suppressors of polyglutamine aggregation in yeast, 75Q-TubH (AID 1616); details: S. cerevisiae 75Q-TubH polyglutamine aggregation suppression; stronger effect = higher value
# [9] = liver-stage malaria parasite growth inhibition, primary screen, cell-based, HepG2, luciferase luminescence, HepG2 viability (AID 624349; in the data active = parasite load remaining mostly below about 12%, no sharp cut-off; inactive = mostly above about 10%;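 note: 100% = mean of DMSO negative control wells on the same plate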); details: P. berghei liver stage in HepG2, luciferase luminescence, concentration not given here; parasite load remaining: stronger effect = lower value; viability: measured here: HepG2 viability without parasites
# [10] = molecular target: 6-phosphogluconate dehydrogenase, decarboxylating (Homo sapiens) (UniProt P52209); assay: 6PGD enzyme inhibitors, primary screen, biochemical, human, recombinant enzyme, NADPH absorbance (AID 1159550;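 active = at least 20% inhibition of 6-phosphogluconate dehydrogenase activity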); details: recombinant 6PGD, NADPH absorbance 341 nm; at 10 µM; stronger effect = higher value
# Chain of 6-phosphogluconate dehydrogenase, decarboxylating (Homo sapiens) (P52209 whole entry, looked up): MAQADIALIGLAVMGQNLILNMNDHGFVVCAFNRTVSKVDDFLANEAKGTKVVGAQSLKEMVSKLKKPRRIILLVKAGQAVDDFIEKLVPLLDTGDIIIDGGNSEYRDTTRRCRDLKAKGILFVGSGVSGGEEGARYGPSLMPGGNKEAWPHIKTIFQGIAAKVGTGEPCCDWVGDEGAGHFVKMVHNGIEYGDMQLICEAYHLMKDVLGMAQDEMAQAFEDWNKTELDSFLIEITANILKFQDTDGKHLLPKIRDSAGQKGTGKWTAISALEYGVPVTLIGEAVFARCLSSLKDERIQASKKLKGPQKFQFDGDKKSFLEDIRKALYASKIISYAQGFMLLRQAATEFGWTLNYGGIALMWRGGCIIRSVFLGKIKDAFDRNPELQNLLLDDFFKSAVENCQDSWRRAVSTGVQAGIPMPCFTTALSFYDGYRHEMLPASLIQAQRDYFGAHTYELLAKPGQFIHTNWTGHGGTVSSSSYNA
# [11] = differential killing of epithelial or mesenchymal cells, primary screen, imaging, PC-3E GFP, TEM4-18 mCherry, co-culture (AID 1345086;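 active = compounds killing one labelled cell type while sparing the other, by normalised counts and ratio limits, not self-fluorescent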;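 for all read-outs here: cells exposed to compound for 72 h before imaging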;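 for red/green cell ratio (normalised): normalised mesenchymal count divided by normalised epithelial count so high means epithelial killing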); details: imaging cell counts, at 1 µM; for red/green cell ratio (normalised): actives lie on both sides, counts scaled to control wells, 1 = unselective
# [12] = growth inhibition of DIPG glioma cells, dose response, cell-based, SU-DIPG-XIII, MIPE4.0, CellTiter-Glo, qHTS (AID 1347061; cut-off not given, nearly all actives have AC50 up to about 37 µM;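 note: cells exposed to compound for 48 hours before readout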); details: SU-DIPG-XIII viability, CellTiter-Glo ATP luminescence
# [13] = growth inhibition of DIPG glioma cells, dose response, cell-based, JHH-DIPG-1, MIPE4.0, CellTiter-Glo, qHTS (AID 1347062; cut-off not given, nearly all actives have AC50 up to about 27 µM); details: JHH-DIPG-1 viability, CellTiter-Glo ATP luminescence
# [14] = sensitizers of A549 cells to miR-34 induction, primary screen, imaging, A549 dox-inducible miR-34, nuclei and caspase counts (AID 1347080); details: A549 miR-34 inducible, Hoechst nuclei count, 48 h
# [15] = survival rescue of mitochondrial mutant cells in low glucose, primary screen, MELAS cybrids, Rieske KO mouse fibroblasts, CellTiter-Glo (AID 1508586;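 active = mean z-score across replicates of 1.96 or higher in either the MELAS or the Rieske mutant cell line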;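 note: z relative to plate mean and SD of compound and empty wells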)
# [16] = molecular target: Mitogen-activated protein kinase 7 (Homo sapiens) (UniProt Q13164); assay: ERK5 transactivation activators in reporter cells, primary screen, cell-based, HTS (AID 1508626;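 active = luciferase signal above three times the same-plate solvent-only control wells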;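 note: luciferase driven by Gal4-ERK5 fusion binding five Gal4 sites before minimal TATA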); details: HeLa Gal4-ERK5 transactivation, 18 h, at 5 µM, stronger effect = higher value
# Chain of Mitogen-activated protein kinase 7 (Homo sapiens) (Q13164 whole entry, looked up, the tested form may be a part): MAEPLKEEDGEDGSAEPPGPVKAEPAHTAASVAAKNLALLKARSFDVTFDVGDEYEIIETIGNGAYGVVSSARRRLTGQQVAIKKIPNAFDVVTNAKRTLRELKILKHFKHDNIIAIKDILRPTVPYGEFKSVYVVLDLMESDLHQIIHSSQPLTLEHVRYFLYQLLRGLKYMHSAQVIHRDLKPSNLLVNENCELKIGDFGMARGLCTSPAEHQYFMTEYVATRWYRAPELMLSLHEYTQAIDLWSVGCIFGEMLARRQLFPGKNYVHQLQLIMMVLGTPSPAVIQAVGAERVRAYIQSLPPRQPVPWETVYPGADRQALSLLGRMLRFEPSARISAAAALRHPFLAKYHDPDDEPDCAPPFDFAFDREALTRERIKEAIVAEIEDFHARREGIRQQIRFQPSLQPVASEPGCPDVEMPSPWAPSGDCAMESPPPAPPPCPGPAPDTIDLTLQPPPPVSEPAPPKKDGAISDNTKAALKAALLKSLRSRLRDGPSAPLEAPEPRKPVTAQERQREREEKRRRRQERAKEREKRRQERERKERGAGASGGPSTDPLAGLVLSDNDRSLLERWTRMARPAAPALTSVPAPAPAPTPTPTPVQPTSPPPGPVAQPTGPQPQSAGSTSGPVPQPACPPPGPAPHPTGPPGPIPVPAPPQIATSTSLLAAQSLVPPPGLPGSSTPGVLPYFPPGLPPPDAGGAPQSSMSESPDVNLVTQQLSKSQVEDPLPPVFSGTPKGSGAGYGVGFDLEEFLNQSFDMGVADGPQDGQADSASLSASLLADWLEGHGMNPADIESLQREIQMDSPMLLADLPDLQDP
# [17] = viability rescue of complex I mutant cybrids, primary screen, cell-based, galactose medium, ATP luminescence (AID 1645843;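 active = z-score of at least 1.8 in each of two replicates, scored against plate mean and spread of sample wells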;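 note: positive z means more ATP and so rescue of galactose-driven cybrid death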); details: complex I mutant cybrid cells, 72 h, stronger effect = higher value
# [18] = molecular target: NAD(+) hydrolase SARM1 (Homo sapiens) (UniProt Q6SZW1); assay: SARM1 TIR NADase inhibitors, cell lysate, NAD-Glo luminescence (AID 1508614;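 active = compound whose remaining NAD level is above about 45 nM, limit read from the data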;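 note: higher remaining NAD means stronger inhibition of SARM1 NADase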); details: SAM-TIR HEK293T lysate NADase, at 1 µM, stronger effect = higher value
# Chain of NAD(+) hydrolase SARM1 (Homo sapiens) (Q6SZW1 whole entry, looked up): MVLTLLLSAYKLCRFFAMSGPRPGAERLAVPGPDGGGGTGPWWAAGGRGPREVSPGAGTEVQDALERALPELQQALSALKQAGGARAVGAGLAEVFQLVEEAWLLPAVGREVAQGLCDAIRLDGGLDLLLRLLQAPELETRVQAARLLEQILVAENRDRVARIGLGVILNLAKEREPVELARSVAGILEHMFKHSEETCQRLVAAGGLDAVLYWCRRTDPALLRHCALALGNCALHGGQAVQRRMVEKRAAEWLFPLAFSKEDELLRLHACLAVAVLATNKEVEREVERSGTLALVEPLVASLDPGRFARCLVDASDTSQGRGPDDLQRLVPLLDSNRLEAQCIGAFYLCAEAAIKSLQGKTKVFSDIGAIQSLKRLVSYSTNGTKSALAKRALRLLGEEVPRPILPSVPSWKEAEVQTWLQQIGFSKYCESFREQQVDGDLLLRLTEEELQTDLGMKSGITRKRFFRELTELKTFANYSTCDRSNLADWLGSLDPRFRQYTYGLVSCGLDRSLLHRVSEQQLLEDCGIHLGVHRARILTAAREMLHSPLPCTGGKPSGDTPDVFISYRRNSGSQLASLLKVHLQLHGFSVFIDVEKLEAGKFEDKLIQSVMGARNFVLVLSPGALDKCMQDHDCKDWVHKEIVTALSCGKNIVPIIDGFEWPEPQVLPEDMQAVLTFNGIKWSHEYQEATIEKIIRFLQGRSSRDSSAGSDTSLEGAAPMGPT
# [19] = measured here: epithelial PC-3E GFP cell survival
# [20] = measured here: mesenchymal TEM4-18 mCherry cell survival
# [21] = stronger effect = lower value, cell number ratio, induced over uninduced
# [22] = measured here: relative caspase fold change +Dox/-Dox
# [23] = measured here: total cells with miR-34 induction, stronger effect = lower value
# [24] = measured here: total cells without miR-34 induction
# [25] = MELAS cybrid survival, CellTiter-Glo 48 h, stronger effect = higher value
# [26] = Rieske KO mouse fibroblast survival, CellTiter-Glo 72 h
structure (smiles),measurement,setting,value
O=c1c(O)c(-c2ccc(O)cc2O)oc2cc(O)cc(O)c12,inhibition,[1],-17.6%
same,score,[2],1.66
same,rescue above control,[3],-6.82
same,cytochrome c release ratio,[4],0.57
same,inhibition of aggregation,[5],49%
same,glutamate uptake change,[6],-11.3%
same,inclusion score,[7],2
same,aggregation suppression score,[8],0.872
same,parasite load remaining,[9],81.2% (inactive)
same,viability,[9],66.9%
same,inhibition,[10],-23.3% (inactive)
same,red/green cell ratio (normalised),[11],0.97 (inactive)
same,normalised cell number,[11]; [19],1.01
same,normalised cell number,[11]; [20],0.98
same,outcome,[12],inactive
same,outcome,[13],inactive
same,fold change,[14]; [21],1.04 (inactive) and 0.943 (inactive)
same,fold change,[14]; [22],0.926 and 0.734
same,cell count,[14]; [23],11400 and 9750
same,cell count,[14]; [24],11000 and 10300
same,z-score,[15]; [25],-0.297 (inactive)
same,z-score,[15]; [26],0.729
same,luciferase signal,[16],32 AU (inactive)
same,z-score,[17],0.495 (inactive)
Nc1ccc(S(=O)(=O)Nc2ncccn2)cc1,inhibition,[1],-24.3%
same,score,[2],0.99
same,rescue above control,[3],-2.17
same,cytochrome c release ratio,[4],1.47
same,inhibition of aggregation,[5],53.9%
same,glutamate uptake change,[6],-2.67%
same,inclusion score,[7],2
same,aggregation suppression score,[8],0.995
same,inhibition,[10],5.23% (inactive)
same,red/green cell ratio (normalised),[11],1.41 (inactive)
same,normalised cell number,[11]; [19],0.84
same,normalised cell number,[11]; [20],1.19
same,outcome,[12],inactive
same,outcome,[13],inactive
same,z-score,[15]; [25],-0.222 (inactive) and 0.26 (inactive) and -0.566 (inactive)
same,z-score,[15]; [26],0.689 and 0.071 and -1.27
same,remaining NAD,[18],10 nM (inactive)
same,luciferase signal,[16],40 AU (inactive)
same,z-score,[17],-0.065 (inactive)
CC[C@H]1OC(=O)[C@H](C)[C@@H](O[C@H]2C[C@@](C)(OC)[C@@H](O)[C@H](C)O2)[C@H](C)[C@@H](O[C@@H]2O[C@H](C)C[C@H](N(C)C)[C@H]2O)[C@](C)(O)C[C@@H](C)/C(=N\OCOCCOC)[C@H](C)[C@@H](O)[C@]1(C)O,inhibition,[1],1.74%
same,score,[2],0.81
same,rescue above control,[3],1.9
same,cytochrome c release ratio,[4],0.93
same,inhibition of aggregation,[5],60.6%
same,glutamate uptake change,[6],2.1%
same,inclusion score,[7],2
same,aggregation suppression score,[8],0.306
same,parasite load remaining,[9],160% (inactive) and 51.6% (inactive)
same,viability,[9],87.6% and 99.8%
same,inhibition,[10],16.8% (inactive)
same,red/green cell ratio (normalised),[11],1 (inactive)
same,normalised cell number,[11]; [19],1.13
same,normalised cell number,[11]; [20],1.13
same,outcome,[12],inactive
same,outcome,[13],inactive
same,fold change,[14]; [21],0.869 (inactive)
same,fold change,[14]; [22],4.54
same,cell count,[14]; [23],10400
same,cell count,[14]; [24],12000
same,z-score,[15]; [25],-0.323 (inactive)
same,z-score,[15]; [26],-0.397
same,remaining NAD,[18],10 nM (inactive)
same,luciferase signal,[16],84 AU (inactive)
O=C(/C=C/C=C/c1ccc2c(c1)OCO2)N1CCCCC1,inhibition,[1],-11.5%
same,score,[2],0.85
same,rescue above control,[3],3.18
same,cytochrome c release ratio,[4],0.68
same,inhibition of aggregation,[5],51%
same,glutamate uptake change,[6],10.6%
same,inclusion score,[7],2
same,aggregation suppression score,[8],0.367
same,inhibition,[10],0.86% (inactive)
same,red/green cell ratio (normalised),[11],0.95 (inactive)
same,normalised cell number,[11]; [19],1.26
same,normalised cell number,[11]; [20],1.2
same,outcome,[12],inactive
same,outcome,[13],inactive
same,fold change,[14]; [21],0.898 (inactive) and 0.941 (inactive)
same,fold change,[14]; [22],1.07 and 2.41
same,cell count,[14]; [23],7720 and 10400
same,cell count,[14]; [24],8590 and 11100
same,remaining NAD,[18],10 nM (inactive)
same,luciferase signal,[16],80 AU (inactive)
